Assay results as given in PubChem BioAssay (EPA / NIEHS).
Calls of active or inactive are those of the source. How the source made its calls: active means hit-call score of the fitted dose curve at least 0.9, where 1 is the maximum; inactive means score below 0.9.

Key:
Settings in all cases: mRNA level, 48 h; actives raise or lower the signal
[1] = read-out: cysteine-aspartic acid protease (CASP8), CASP8 (gene 841); assay: LTEA_HepaRG_CASP8: Life Technologies and Expression Analysis (LTEA) Assay for cysteine-aspartic acid protease (CASP8) using HepaRG (AID 2283480)
Method in brief: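 CASP8 transcript measured by TaqMan qRT-PCR with ACTB/GAPDH/POLR2A normalization, after 48 h chemical exposure of HepaRG cells in serum-free induction medium. Eight concentrations, top 100 uM, half-log steps, 0.5% DMSO vehicle; fits in both directions versus DMSO.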

[2] = read-out: DNA damage-inducible transcript 3 (DDIT3), DDIT3 (gene 1649); assay: LTEA_HepaRG_DDIT3: Life Technologies and Expression Analysis (LTEA) Assay for DNA damage-inducible transcript 3 (DDIT3) using HepaRG (AID 2283488)
Method in brief: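 qRT-PCR readout (Fluidigm TaqMan), housekeeping-normalized to ACTB, GAPDH, POLR2A. HepaRG cells, 48 h exposure, 8-point half-log series from 100 uM in 0.5% DMSO, duplicates. Gain or loss of signal fitted against DMSO baseline.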

[3] = read-out: Pro-epidermal growth factor (Homo sapiens) (UniProt P01133); assay: LTEA_HepaRG_EGF: Life Technologies and Expression Analysis (LTEA) Assay for Epidermal growth factor (EGF) using HepaRG (AID 2283489)
Method in brief: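 EGF expression changes in human HepaRG cells are scored by bidirectional fitting relative to 0.5% DMSO controls. Chemicals are tested at eight half-log concentrations up to 100 uM for 48 h in serum-free induction medium.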

[4] = read-out: Early growth response protein 1 (EGR1) transcription factor, EGR1 (gene 1958); assay: LTEA_HepaRG_EGR1: Life Technologies and Expression Analysis (LTEA) Assay for Early growth response protein 1 (EGR1) transcription factor using HepaRG (AID 2283490)
Method in brief: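 EGR1 transcript levels quantified by qRT-PCR (Fluidigm arrays) against three housekeeping genes after 48 h chemical exposure of HepaRG cells. Eight-point half-log series topping at 100 uM, 0.5% DMSO vehicle, analyzed for gain or loss.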

[5] = read-out: Ezrin (EZR), EZR (gene 7430); assay: LTEA_HepaRG_EZR: Life Technologies and Expression Analysis (LTEA) Assay for Ezrin (EZR) using HepaRG (AID 2283491)
Method in brief: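 EZR transcript levels came from Fluidigm qRT-PCR and were normalized to three housekeeping genes after 48 h chemical exposure of HepaRG cells. Dosing used an 8-point half-log series with a 100 uM top concentration in 0.5% DMSO, tested in duplicate; both directions were fitted versus vehicle.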

[6] = read-out: Glutathione S-Transferase (GSTA2), GSTA2 (gene 2939); assay: LTEA_HepaRG_GSTA2: Life Technologies and Expression Analysis (LTEA) Assay for Glutathione S-Transferase (GSTA2) using HepaRG (AID 2283497)
Method in brief: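 GSTA2 transcript levels came from Fluidigm TaqMan qRT-PCR normalized to three housekeeping genes, fitted in both directions against DMSO. HepaRG cultures received chemicals for 48 h in serum-free induction medium (0.5% DMSO), 8 half-log concentrations up to 100 uM, duplicate.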

[7] = read-out: Glutamate-cysteine ligase catalytic (GCLC), GCLC (gene 2729); assay: LTEA_HepaRG_GCLC: Life Technologies and Expression Analysis (LTEA) Assay for Glutamate-cysteine ligase catalytic (GCLC) using HepaRG (AID 2283498)
Method in brief: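 Expression by TaqMan qRT-PCR, normalized to three housekeeping genes (ACTB, GAPDH, POLR2A), with up- or down-regulation fitted against DMSO. HepaRG cells dosed in duplicate for 48 h with 8 half-log concentrations up to 100 uM, vehicle 0.5% DMSO.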

[8] = read-out: Cytochrome P450 (CYP1A2), CYP1A2 (gene 1544); assay: LTEA_HepaRG_CYP1A2: Life Technologies and Expression Analysis (LTEA) Assay for Cytochrome P450 (CYP1A2) using HepaRG (AID 2283479)
Method in brief: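 Assesses CYP1A2 mRNA in human HepaRG liver cells after 48 h chemical exposure at up to 100 uM. Values come from qRT-PCR with bidirectional curve fitting relative to DMSO.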

[9] = read-out: Cytochrome P450 (CYP2B6), CYP2B6 (gene 1555); assay: LTEA_HepaRG_CYP2B6: Life Technologies and Expression Analysis (LTEA) Assay for Cytochrome P450 (CYP2B6) using HepaRG (AID 2283481)
Method in brief: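 Using 48 h treatment of HepaRG cells in serum-free induction medium, concentrations spanned half-log steps from 100 uM in 0.5% DMSO vehicle. CYP2B6 mRNA induction or loss is scored by qRT-PCR against DMSO.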

[10] = read-out: Cytochrome P450 2C19 (Homo sapiens) (UniProt P33261); assay: LTEA_HepaRG_CYP2C19: Life Technologies and Expression Analysis (LTEA) Assay for CYP2C19 using HepaRG (AID 2283482)
Method in brief: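 Human HepaRG liver cells received test chemicals for 48 h (highest 100 uM, half-log dilutions in 0.5% DMSO). CYP2C19 mRNA induction or loss is read by multiplexed qRT-PCR and fitted in both directions versus vehicle.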

[11] = read-out: CYP2C8 (gene 1558); assay: LTEA_HepaRG_CYP2C8: Life Technologies and Expression Analysis (LTEA) Assay for CYP2C8 using HepaRG (AID 2283483)
Method in brief: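 CYP2C8 expression measured by TaqMan qRT-PCR and normalized to three housekeeping genes. HepaRG cultures were treated for 48 h with an eight-point half-log series topping at 100 uM, vehicle 0.5% DMSO, duplicates; fitted both directions against DMSO.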

[12] = read-out: CYP4A11 (gene 1579); assay: LTEA_HepaRG_CYP4A11: Life Technologies and Expression Analysis (LTEA) Assay for CYP4A11 using HepaRG (AID 2283486)
Method in brief: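 Readout is CYP4A11 mRNA induction or suppression (qRT-PCR, ACTB/GAPDH/POLR2A normalization) in human HepaRG cells after 48 h chemical treatment, concentrations to 100 uM in 0.5% DMSO, fitted bidirectionally against vehicle.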

[13] = read-out: Cytochrome P450 3A4 (Homo sapiens) (UniProt P08684); assay: LTEA_HepaRG_CYP3A4: Life Technologies and Expression Analysis (LTEA) Assay for CYP3A4 using HepaRG (AID 2283487)
Method in brief: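 Differentiated HepaRG cells, plated 48 h, then dosed 48 h in serum-free induction medium with 0.5% DMSO, 8 half-log concentrations up to 100 uM, duplicate. CYP3A4 mRNA by qRT-PCR, normalized to ACTB/GAPDH/POLR2A; bidirectional fit versus DMSO.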

[14] = read-out: Cytochrome P450 3A7 (Homo sapiens) (UniProt P24462); assay: LTEA_HepaRG_CYP3A7: Life Technologies and Expression Analysis (LTEA) Assay for CYP3A7 using HepaRG (AID 2283492)
Method in brief: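 Cells were thawed, plated, cultured 48 h, then treated for a further 48 h with chemicals (eight-point half-log series from 100 uM, 0.5% DMSO). RNA was isolated and CYP3A7 expression quantified by qRT-PCR normalised to ACTB, GAPDH and POLR2A.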

[15] = read-out: CYP3A5 (gene 1577); assay: LTEA_HepaRG_CYP3A5: Life Technologies and Expression Analysis (LTEA) Assay for CYP3A5 using HepaRG (AID 2283493)
Method in brief: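 qRT-PCR read-out: CYP3A5 transcript in HepaRG lysates, housekeeping-normalized (ACTB/GAPDH/POLR2A), fitted bidirectionally against 0.5% DMSO baseline. Exposure 48 h, eight half-log concentrations up to 100 uM, duplicates.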

[16] = read-out: Cytochrome P450 4A22 (Homo sapiens) (UniProt Q5TCH4); assay: LTEA_HepaRG_CYP4A22: Life Technologies and Expression Analysis (LTEA) Assay for Cytochrome P450 4A22 (CYP4A22) using HepaRG (AID 2283495)
Method in brief: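 Cryopreserved HepaRG cells, plated and cultured 48 h, then switched to serum-free induction medium and treated 48 h (duplicates, up to 100 uM, half-log steps, 0.5% DMSO). Expression change of CYP4A22 was fitted bidirectionally against vehicle.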

[17] = read-out: Cytochrome P450 7A1 (Homo sapiens) (UniProt P22680); assay: LTEA_HepaRG_CYP7A1: Life Technologies and Expression Analysis (LTEA) Assay for Cytochrome P450 7A1 (CYP7A1) using HepaRG (AID 2283496)
Method in brief: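 Using 0.5% DMSO as vehicle and baseline, chemicals were tested in duplicate over an 8-point range from 100 uM on HepaRG cells for 48 h; qRT-PCR signals were normalised to ACTB, GAPDH and POLR2A.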

[18] = read-out: CYP2E1 (gene 1571); assay: LTEA_HepaRG_CYP2E1: Life Technologies and Expression Analysis (LTEA) Assay for CYP2E1 using HepaRG (AID 2283485)
Method in brief: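 CYP2E1 transcript was measured by TaqMan qRT-PCR in human HepaRG cultures after 48 h chemical exposure (top 100 uM, half-log steps, 0.5% DMSO vehicle). Housekeeping-gene normalization; gain or loss fitted relative to DMSO baseline.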

[19] = read-out: Fatty Acid-Binding Protein 1 (FABP1), FABP1 (gene 2168); assay: LTEA_HepaRG_FABP1: Life Technologies and Expression Analysis (LTEA) Assay for Fatty Acid-Binding Protein 1 (FABP1) using HepaRG (AID 2283494)
Method in brief: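 FABP1 expression by TaqMan qRT-PCR, normalised to three housekeeping genes, in HepaRG cells after 48 h chemical treatment. Eight-point half-log series topping at 100 uM in 0.5% DMSO, duplicates; gain or loss fitted relative to vehicle.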

[20] = read-out: CYP2C9 (gene 1559); assay: LTEA_HepaRG_CYP2C9: Life Technologies and Expression Analysis (LTEA) Assay for CYP2C9 using HepaRG (AID 2283484)
Method in brief: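 CYP2C9 transcript level, quantified by TaqMan qRT-PCR against three housekeeping genes, was fitted bidirectionally relative to 0.5% DMSO. HepaRG cultures were treated 48 h, in duplicate, at eight half-log concentrations topping at 100 uM.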

Measured: AC50

Chain of Cytochrome P450 2C19 (Homo sapiens) (P33261 whole entry, looked up): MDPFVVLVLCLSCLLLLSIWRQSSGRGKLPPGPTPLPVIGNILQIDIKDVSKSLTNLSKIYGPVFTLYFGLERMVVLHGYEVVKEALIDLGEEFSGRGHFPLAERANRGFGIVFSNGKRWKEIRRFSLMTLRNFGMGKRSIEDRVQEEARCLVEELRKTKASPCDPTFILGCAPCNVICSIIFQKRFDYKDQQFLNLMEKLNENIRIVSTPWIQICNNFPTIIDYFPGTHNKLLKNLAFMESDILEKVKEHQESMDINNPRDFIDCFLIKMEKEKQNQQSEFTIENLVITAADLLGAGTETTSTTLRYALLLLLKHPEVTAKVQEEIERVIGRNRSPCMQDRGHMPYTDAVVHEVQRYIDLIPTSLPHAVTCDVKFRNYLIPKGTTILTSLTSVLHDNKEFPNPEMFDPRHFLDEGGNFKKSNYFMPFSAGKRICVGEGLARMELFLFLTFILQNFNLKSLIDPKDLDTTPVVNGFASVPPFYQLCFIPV
Chain of Cytochrome P450 3A4 (Homo sapiens) (P08684 whole entry, looked up): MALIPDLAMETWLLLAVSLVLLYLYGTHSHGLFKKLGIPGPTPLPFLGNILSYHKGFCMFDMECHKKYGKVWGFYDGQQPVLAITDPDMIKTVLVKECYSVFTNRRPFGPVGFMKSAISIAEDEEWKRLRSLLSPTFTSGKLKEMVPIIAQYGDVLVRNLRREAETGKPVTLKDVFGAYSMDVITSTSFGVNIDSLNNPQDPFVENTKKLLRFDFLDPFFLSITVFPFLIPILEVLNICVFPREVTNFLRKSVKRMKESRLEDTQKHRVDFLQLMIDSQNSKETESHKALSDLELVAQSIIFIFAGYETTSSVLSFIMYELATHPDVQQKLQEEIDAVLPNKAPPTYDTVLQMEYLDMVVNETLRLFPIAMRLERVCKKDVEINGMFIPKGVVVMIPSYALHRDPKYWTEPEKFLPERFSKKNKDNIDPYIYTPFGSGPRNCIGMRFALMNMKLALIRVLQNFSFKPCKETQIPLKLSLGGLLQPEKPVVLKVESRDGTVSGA
Chain of Cytochrome P450 3A7 (Homo sapiens) (P24462 whole entry, looked up): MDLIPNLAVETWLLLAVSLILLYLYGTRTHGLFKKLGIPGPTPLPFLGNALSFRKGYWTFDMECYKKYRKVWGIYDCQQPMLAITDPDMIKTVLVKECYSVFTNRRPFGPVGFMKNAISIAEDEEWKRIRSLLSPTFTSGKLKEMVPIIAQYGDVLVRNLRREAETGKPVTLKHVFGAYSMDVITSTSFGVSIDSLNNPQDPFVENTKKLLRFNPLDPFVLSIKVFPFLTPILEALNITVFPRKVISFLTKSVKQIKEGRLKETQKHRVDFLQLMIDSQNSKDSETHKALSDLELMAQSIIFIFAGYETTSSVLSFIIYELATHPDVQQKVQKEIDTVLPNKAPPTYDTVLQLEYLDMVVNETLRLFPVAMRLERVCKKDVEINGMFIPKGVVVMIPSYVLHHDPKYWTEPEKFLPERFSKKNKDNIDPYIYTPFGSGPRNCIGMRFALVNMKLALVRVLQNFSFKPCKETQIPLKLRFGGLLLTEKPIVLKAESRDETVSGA

Cc1ccc(O)cc1
inactive: [1] | [2] | [3] | [4] | [5] | [6] | [7]

COc1ccc(-n2nc(C(F)F)cc2-c2ccc(S(C)=O)cc2)cc1 (configuration not stated)
active: [8] 50 µM | [9] 13.4 µM | [10] 26.8 µM | [12] 68.8 µM | [13] 17.1 µM | [14] 19.3 µM | [16] 15.6 µM
not listed: [3] | [18] | [19] | [20]
inactive: all other assays above

O=c1[nH]c2ccc(S(=O)CCN3CCC(Cc4ccc(F)cc4)CC3)cc2o1 (configuration not stated)
inactive: [8] | [1] | [5] | [15] | [7]
active: [9] 82.3 µM | [11] 78.5 µM | [18] 50 µM | [12] 82.6 µM | [13] 12.5 µM | [2] 50 µM | [3] 30.7 µM | [4] 50 µM | [16] 80 µM | [17] 72.5 µM | [6] 87.5 µM

COc1ccc2sc(C(=O)Nc3nnn[nH]3)c(OC(C)C)c2c1
inactive: [11] | [12] | [13] | [5] | [15] | [7]
active: [8] 15.8 µM | [1] 39.2 µM | [9] 87.1 µM | [10] 87 µM | [2] 13.2 µM | [4] 74.8 µM | [19] 83.9 µM | [16] 1.17 µM | [17] 96.5 µM | [6] 50 µM

CC(C)CCCCCCCOC(=O)CCCCC(=O)OCCCCCCCC(C)C
not listed: [3] | [18] | [19] | [20]
inactive: all other assays above

CCCCC(CC)COC(=O)c1ccc(C(=O)OCC(CC)CCCC)cc1 (configuration not stated)
not listed: [3] | [18] | [20]
inactive: all other assays above

CC(C)=CCCC(C)=CC=O
active: [9] 50 µM
not listed: [3] | [18] | [20]
inactive: all other assays above

O=C(O)c1cccc(Oc2ccccc2)c1
active: [8] 30 µM | [9] 34.7 µM | [10] 31.2 µM | [12] 38.9 µM
not listed: [3] | [14] | [19] | [20]
inactive: all other assays above

CCOC(=O)COc1ccc2c(c1)CC(NCC(O)c1cccc(Cl)c1)CC2 (configuration not stated)
active: [9] 0.947 µM
not listed: [3] | [18] | [19] | [20]
inactive: all other assays above

O=P(OC(CCl)CCl)(OC(CCl)CCl)OC(CCl)CCl
inactive: [15]
active: [8] 80 µM | [1] 0.209 µM | [10] 84.9 µM | [11] 89.6 µM | [20] 76.3 µM | [18] 56 µM | [12] 67.8 µM | [13] 88.5 µM | [2] 79.1 µM | [3] 88.8 µM | [4] 91.6 µM | [5] 89.1 µM | [14] 9.92 µM | [16] 79 µM | [17] 76.9 µM | [6] 75.6 µM | [7] 89.5 µM

CCNc1ccccc1
active: [8] 16.5 µM | [9] 28.3 µM
not listed: [18] | [19] | [20]
inactive: all other assays above

O=C1CCC(N2C(=O)c3ccccc3C2=O)C(=O)N1 (configuration not stated)
not listed: [3] | [18] | [19] | [20]
inactive: all other assays above

COc1cccc(-c2ccc(/C=C\CN3CCCCCC3)cc2Cl)c1
inactive: [1] | [7]
active: [8] 69.9 µM | [9] 77.3 µM | [10] 74.9 µM | [11] 74.1 µM | [18] 61.8 µM | [12] 85.4 µM | [13] 76.3 µM | [2] 79.4 µM | [4] 72.7 µM | [5] 45.2 µM | [15] 8.98 µM | [19] 84.1 µM | [16] 84.4 µM | [17] 69.2 µM | [6] 71 µM

O=C1CCCCCN1
not listed: [18] | [19] | [20]
inactive: all other assays above
